This is an account of results in PubChem BioAssay (NCI).

Compounds without any hit were thinned out: in the full panel of roughly 83,000, 20% have a hit.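 Testing used 96-well plates and a 48-hour single-concentration exposure. Example: -40 means 40% of the starting cells died.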 Unmarked numbers belong to inactive results. Activity calls are given as the source filed them. How the source made its calls: active means growth percent below 10; inactive means the rest.

Test systems include RPMI-8226 leukemia; OVCAR-8 ovarian; OVCAR-5 ovarian; OVCAR-4 ovarian; SK-OV-3 ovarian; IGROV1 ovarian; OVCAR-3 ovarian; NCI/ADR-RES ovarian; HS 578T breast.
Assay in all cases: NCI-60 one-dose screen, 48 h (100 = growth as untreated, 0 = no growth, -100 = all killed)
Details in all cases: 10 µM

`CN1CCN(c2ccc(Nc3nc(NCCCNC(=O)c4ccc(F)cc4)c4sccc4n3)cc2)CC1`: the growth in the assay on RPMI-8226 leukemia is -22.5% (active); in the assay on OVCAR-8 ovarian, 47.5%; in the assay on OVCAR-5 ovarian, 78.2%; with OVCAR-4 ovarian, 80.1%; with SK-OV-3 ovarian, 102%; in the assay on IGROV1 ovarian, 77.8%. Also, the growth in the assay on OVCAR-3 ovarian is 61.6%; in the assay on NCI/ADR-RES ovarian, 76.2%.

Regarding `CN(C)c1cccc2c(S(=O)(=O)Nc3cccc(-c4csc(NC(=O)CCCCCN5CCN(c6cc7c(cc6F)C(=O)N(C6CCC(=O)NC6=O)C7=O)CC5)n4)c3)cccc12` (stereo not drawn), the growth in the assay on RPMI-8226 leukemia is 50.7%; in the assay with OVCAR-8 ovarian, 94.6%; in the assay with OVCAR-5 ovarian, 105%; in the assay on OVCAR-4 ovarian it was 66.6%; in the assay with SK-OV-3 ovarian, 86.9%; in the assay on IGROV1 ovarian, 96.3%. In addition, the results for the growth in the assay with OVCAR-3 ovarian, in the assay on HS 578T breast and in the assay with NCI/ADR-RES ovarian were 99.8%, 70.4% and 98.4%, respectively.

For `COc1csc(/C=N/NC(=O)c2[nH]c3ccc(Br)cc3c2-c2ccccc2)c1`, the growth was 6.04% (active) with RPMI-8226 leukemia; 2.26% (active) in the assay with OVCAR-8 ovarian; 17.5% with OVCAR-5 ovarian; 30.3% in the assay on OVCAR-4 ovarian; 22% in the assay with IGROV1 ovarian; 6.96% (active) with OVCAR-3 ovarian. For the same molecule, the results for the growth in the assay with HS 578T breast and in the assay on NCI/ADR-RES ovarian were -1.74% (active) and -35.2% (active), respectively.

As for `CO[C@@H]1CSSC1Cn1nc(-c2ccc(Oc3ccccc3)cc2)c2c(N)ncnc21` (stereo partly drawn), the growth was 34.6% in the assay on RPMI-8226 leukemia; 75.5% in the assay on OVCAR-8 ovarian; 62.5% in the assay on OVCAR-5 ovarian; 53.3% in the assay on OVCAR-4 ovarian; 53.1% in the assay on IGROV1 ovarian; 56% in the assay on OVCAR-3 ovarian. The growth in the assay with HS 578T breast is 61.6%; in the assay on NCI/ADR-RES ovarian it was 57.5%.

For the molecule `CN1CCN(c2ccc(Nc3nc(NCCNC(=O)c4ccc(C(F)(F)F)cc4)c4sccc4n3)cc2)CC1`, the growth was -40.1% (active) with RPMI-8226 leukemia; 21% in the assay with OVCAR-8 ovarian; 42.3% with OVCAR-5 ovarian; -33.2% (active) in the assay with OVCAR-4 ovarian; 77% with SK-OV-3 ovarian; 65% with IGROV1 ovarian. Besides, the growth in the assay on OVCAR-3 ovarian is 27.8%; in the assay on HS 578T breast, -8.08% (active); with NCI/ADR-RES ovarian, 38.5%.

Take `COC[C@@H](CC(C)C)N=C1NC(=O)/C(=C/c2ccc3ncsc3c2)N1`: the growth with RPMI-8226 leukemia is 4.92% (active); in the assay on OVCAR-8 ovarian, 13.7%; with OVCAR-5 ovarian it was -21.7% (active); in the assay on OVCAR-4 ovarian, 40.4%; in the assay with SK-OV-3 ovarian, -0.203% (active); in the assay on IGROV1 ovarian, 8.22% (active). Moreover, the growth in the assay with OVCAR-3 ovarian was -38.4% (active); in the assay on HS 578T breast, 11.6%; with NCI/ADR-RES ovarian it was 9.71% (active).

Turning to `Cc1ccc(NC(=O)c2ccc(-n3c(=O)[nH]c4ccccc4c3=O)cc2)cc1`, the growth is 133% in the assay on RPMI-8226 leukemia; 52.9% in the assay with OVCAR-8 ovarian; 106% in the assay on OVCAR-5 ovarian; 98.8% in the assay with OVCAR-4 ovarian; 103% in the assay on IGROV1 ovarian; 90.5% in the assay with OVCAR-3 ovarian. Moreover, the values for the growth with HS 578T breast and with NCI/ADR-RES ovarian were 78.3% and 80.2%, respectively.

On to `COc1ccc2nc(Cl)c(-c3cc(-c4ccccc4)nc(=S)[nH]3)cc2c1`, for which the growth with RPMI-8226 leukemia was 71.7%; in the assay on OVCAR-8 ovarian, 68.2%; in the assay with OVCAR-5 ovarian it was 95.1%; in the assay with OVCAR-4 ovarian, 90.1%; in the assay on SK-OV-3 ovarian, 37.4%; with IGROV1 ovarian, 79%. In addition, the growth in the assay with OVCAR-3 ovarian was 80.8%; in the assay with HS 578T breast it was 31.7%; in the assay on NCI/ADR-RES ovarian it was 40.9%.

As for `O=C1NC(=NC2CCCCCC2)N/C1=C\c1ccc2ncoc2c1`, the growth with RPMI-8226 leukemia was 35.9%; in the assay on OVCAR-8 ovarian, 27.3%; in the assay with OVCAR-5 ovarian, 50.3%; with OVCAR-4 ovarian, 62%; with IGROV1 ovarian, 34.6%; in the assay on OVCAR-3 ovarian it was -3.02% (active). Moreover, the growth with HS 578T breast is 42%; in the assay with NCI/ADR-RES ovarian it was 41.1%.

Take `COc1ccc(N(C)c2cc(C#N)nc3ccccc23)cc1/C=C/C(=O)NO`: the growth in the assay on RPMI-8226 leukemia is 5.81% (active); in the assay on OVCAR-8 ovarian, -37.9% (active); in the assay with OVCAR-4 ovarian, 7.41% (active); in the assay on SK-OV-3 ovarian it was -22.7% (active); in the assay on IGROV1 ovarian, -57.4% (active); in the assay on OVCAR-3 ovarian, -43.4% (active). For the same molecule, the growth in the assay on HS 578T breast was -18.2% (active); in the assay on NCI/ADR-RES ovarian, -41.9% (active).

`C=C(C)[C@@H]1CC[C@]2(C)[C@H](CC=C3[C@@H]4CC(C)(C)CC[C@]4(C(=O)N4CCOCC4)CC[C@]32C)[C@@]1(C)CCCN`: the growth in the assay with RPMI-8226 leukemia was -51.2% (active); with OVCAR-8 ovarian it was -66.3% (active); in the assay with OVCAR-4 ovarian, -89.4% (active); in the assay with SK-OV-3 ovarian, -94.6% (active); in the assay with IGROV1 ovarian it was -91.2% (active); in the assay on OVCAR-3 ovarian, -84.8% (active). Also, the growth in the assay with HS 578T breast was -63.4% (active); in the assay on NCI/ADR-RES ovarian, -59.8% (active).

For the molecule `CC(=O)c1ccc(NC(=O)NCn2c(=O)[nH]c3ccccc3c2=O)cc1`, the growth is 87.8% in the assay with RPMI-8226 leukemia; 101% in the assay with OVCAR-8 ovarian; 107% with OVCAR-4 ovarian; 94.9% in the assay on SK-OV-3 ovarian; 104% in the assay with IGROV1 ovarian; 131% in the assay with OVCAR-3 ovarian. Besides, the growth with HS 578T breast is 97.3%; in the assay on NCI/ADR-RES ovarian, 107%.

As to `Cc1ccc(C(C)C)cc1NC(=O)c1ccccc1O`, the growth in the assay with RPMI-8226 leukemia was 3.01% (active); in the assay on OVCAR-4 ovarian it was 24.6%; in the assay on SK-OV-3 ovarian, 44.5%; with IGROV1 ovarian it was 54.3%; in the assay with OVCAR-3 ovarian it was 29.9%; with HS 578T breast, 43%. Besides, the growth with NCI/ADR-RES ovarian was 29.1%.

On to `COc1ccc2[nH]c(O)c(N=NC(=O)COc3ccc(NC(=O)Nc4ccc(Cl)cc4)cc3)c2c1`, for which the growth in the assay with RPMI-8226 leukemia was 32.1%; in the assay with OVCAR-5 ovarian, 48%; in the assay on OVCAR-4 ovarian, -21.6% (active); in the assay on SK-OV-3 ovarian it was 49.6%; in the assay with IGROV1 ovarian, 68.8%; in the assay with OVCAR-3 ovarian, -30.6% (active). For the same molecule, the growth in the assay with HS 578T breast is 22.8%; in the assay with NCI/ADR-RES ovarian, 102%.

Consider `CC1=C2C(=C[C@@](C)(CO)[C@@H]2O)/C(=N\N)[C@](C)(O)C12CC2`, for which the growth in the assay with OVCAR-8 ovarian was 1.18% (active); in the assay on OVCAR-5 ovarian it was -42.8% (active); in the assay on OVCAR-4 ovarian, -21.7% (active); with SK-OV-3 ovarian, -24.7% (active); in the assay on IGROV1 ovarian, -11.3% (active); in the assay with OVCAR-3 ovarian it was -24.4% (active). Moreover, the growth was -12.5% (active) with HS 578T breast and -43.2% (active) in the assay on NCI/ADR-RES ovarian.
